The text below walks through data of PubChem BioAssay AID777 (Sanford-Burnham Center for Chemical Genomics, 2007).

About 19,000 (20%) of roughly 96,000 compounds were called active. Not all results are given here. A number with no mark means an inactive call.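 The calls were made as follows: active = blocking of liver enzyme CYP2C9 beyond about 50% at 5 µM (limit read from the data); inactive = the rest.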

Sequence of Cytochrome P450 2C9 (Homo sapiens) (P11712 whole entry, looked up): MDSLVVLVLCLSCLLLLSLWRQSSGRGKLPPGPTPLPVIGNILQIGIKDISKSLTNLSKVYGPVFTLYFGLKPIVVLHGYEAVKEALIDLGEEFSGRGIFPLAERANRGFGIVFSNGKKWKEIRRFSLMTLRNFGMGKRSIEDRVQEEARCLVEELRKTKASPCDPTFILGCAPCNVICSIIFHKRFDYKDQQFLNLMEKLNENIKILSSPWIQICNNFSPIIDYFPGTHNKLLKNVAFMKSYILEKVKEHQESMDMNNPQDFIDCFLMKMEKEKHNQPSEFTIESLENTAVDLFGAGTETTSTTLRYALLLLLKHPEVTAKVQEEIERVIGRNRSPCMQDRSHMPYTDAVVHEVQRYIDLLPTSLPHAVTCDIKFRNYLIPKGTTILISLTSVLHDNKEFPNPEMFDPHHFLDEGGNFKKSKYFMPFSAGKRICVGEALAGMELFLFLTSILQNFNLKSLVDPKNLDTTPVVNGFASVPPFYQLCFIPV

This test addresses Cytochrome P450 2C9 (Homo sapiens) (UniProt P11712). Briefly: blockers of cytochrome P450 2C9 activity – biochemical, luminescence, ADME assay, primary screen (AID 777). Conditions: CYP2C9 Supersomes, luciferin-H conversion, at 5 µM, stronger effect = higher value.
Regarding `Cc1ccc(NC(=O)CCNS(=O)(=O)c2ccc3c(c2)oc(=O)n3C)cc1C`, the inhibition is -21.7%.

For the compound `CCOC(=O)N1CCN(Cc2nc(N)nc(Nc3ccc(C)cc3)n2)CC1`, the inhibition was 15.5%.

Take `Cc1ccc(S(=O)(=O)N2CCC(C(=O)N[C@@H](C)C(=O)NCc3ccccc3)CC2)cc1`: the inhibition is -9.2%.

As for `COc1ccc(S(=O)(=O)N(C)CC(=O)Nc2ccc3c(c2)OCCO3)cc1OC`, the inhibition is 27.4%.

Consider `COc1cccc(NC(=O)C2CCCN2C(=O)OCc2ccccc2)c1` (centres undefined), for which the inhibition was 15.8%.

Turning to `O=C(Cn1cnc2ccccc2c1=O)NCC1COc2ccccc2O1` (centres undefined), the inhibition is 61.2% (active).

With `COc1cc(/C=C(/NC(=O)c2ccccc2)C(=O)Nc2cccc(O)c2)c([N+](=O)[O-])cc1OC`, the inhibition was 16.6%.

Take `C=CCn1c(SCC(=O)NCc2ccccc2)nnc1-c1cc(Br)ccc1O`: the inhibition was 97.5% (active).

Consider `CC(=O)c1cccc(NC(=O)Nc2ccc(C)cc2)c1`, for which the inhibition was 17.7%.

As to `Cc1ccc(-c2nc3ccccc3[nH]2)cc1N`, the inhibition is 40.6%.

`Cc1cc(C)nc(NC(=O)Nc2ccccc2C(F)(F)F)n1`: the inhibition was -193%.

`Cc1nc(C)c(-c2csc(NCCc3ccccc3)n2)s1`: the inhibition was 39%.

As to `COc1ccc(S(=O)(=O)N2CCN(c3ncnc4c(-c5ccccc5)nsc34)CC2)cc1`, the inhibition was 51.9% (active).

With `COc1ccc(C(C)=O)cc1COC(=O)Cn1cnc2ccccc2c1=O`, the inhibition is 41.4%.

Consider `N#CC1=C(SCc2ccccc2)NC(=O)C(C#N)C12CCCC2` (centres undefined), for which the inhibition is 46.5%.

As for `CC(NC(=O)CSc1nc2c(cc1C#N)CN(C)CC2)c1ccccc1` (centres undefined), the inhibition is 74.5% (active).

On to `O=C(Nc1nccs1)C1CCN(S(=O)(=O)c2ccc(Cl)c(C(F)(F)F)c2)CC1`, for which the inhibition was -45.5%.

For `COc1cccc(OC)c1C(=O)Nc1nnc(C(C)C)s1`, the inhibition is 20.1%.

With `CCC(C)n1[nH]c(=O)c2c(C)cc(C)nc21` (centres undefined), the inhibition was 10.8%.

On to `CCn1cc(C(=O)N2CCN(C3CCCCC3)CC2)c2cc(OC)c(OC)cc2c1=O`, for which the inhibition was 19%.

Turning to `O=c1ccc2cc(S(=O)(=O)N3CCN(c4ccccc4)CC3)ccc2o1`, the inhibition was 5.5%.

Turning to `O=c1[nH]nc(Cc2ccccn2)c2ccccc12`, the inhibition was -9.2%.

Regarding `CCNC(=O)N1CCNC(=O)C1CC(=O)Nc1ccc(C(=O)OCC)cc1` (centres undefined), the inhibition is 1.1%.

`COc1ccc(/C=C(/NC(=O)c2ccc(C)cc2)c2nc3ccccc3[nH]2)cc1OC`: the inhibition is 69.5% (active).

For `Cc1nc(Nc2ccc3c(c2)OCCO3)c2nnn(Cc3ccccc3Cl)c2n1`, the inhibition is 93.2% (active).

`CC1=CC(C)(C)Nc2ccc(OC(=O)C(Cc3ccccc3)N3C(=O)C4CCCCC4C3=O)cc21` (centres undefined): the inhibition is 72.8% (active).

In the case of `O=C(Nc1cccc(-c2nc3ncccc3o2)c1)c1ccco1`, the inhibition is -2.1%.

In the case of `CCN(CC)c1ccc2cc(C(=O)O)c(=O)oc2c1`, the inhibition is -7.5%.

With `COC(=O)C(NC(C)=O)(Nc1nc2c(s1)CCCC2)C(F)(F)F` (centres undefined), the inhibition is 26.9%.

Turning to `CC1=NC2(CCCc3c2no[n+]3[O-])N(O)C1(C)C` (centres undefined), the inhibition was 11.5%.

Regarding `O=C1COc2ccc(NC(=O)N3CCN(c4ccc(F)cc4)CC3)cc2N1`, the inhibition was 19.5%.

For `O=S(=O)(Nc1ccccc1N1CCOCC1)c1ccc(Cl)s1`, the inhibition was 10.6%.

Turning to `O=S(=O)(c1cccs1)N1CCN(Cc2ccccc2)CC1`, the inhibition is 69.5% (active).

For the compound `CCOc1ccc(C(=O)Nc2ccncc2)cc1`, the inhibition was 94.8% (active).

As for `CCOC(=O)CN1C(=O)C(=O)c2cc(C)ccc21`, the inhibition was 8.3%.

Turning to `CN(CCO)Cc1csc2ccc(Br)cc12`, the inhibition was -22.8%.

As for `Cc1ccc(C)c(NC(=O)c2ccc(OC(=O)c3ccco3)cc2)c1`, the inhibition was -24%.

On to `Cc1nc2ccc(NC(=O)N3CCC(c4ccccc4)C3)cc2nc1C` (centres undefined), for which the inhibition is 51.4% (active).

As for `COc1ccc(S(=O)(=O)Nc2ccc3oc(C)c(C(C)=O)c3c2)cc1`, the inhibition is 67.2% (active).

As for `COc1ccc(-c2c(C(C)=O)c(C)nc3sc4c(=O)n(-c5ccc(C)cc5)nnc4c23)cc1`, the inhibition was 85.6% (active).

On to `Cc1csc(OCC(=O)Nc2ccc(C)c(C)c2)n1`, for which the inhibition was 4.4%.

As for `COc1ccccc1NC1=NC(c2ccc(Cl)cc2)N=C(N)N1` (centres undefined), the inhibition is -7.5%.

As for `FC(F)(F)c1cccc(NC(=S)Nc2cccc(Cl)c2)c1`, the inhibition is -83%.

Turning to `Cc1cc2c(c(=O)n1C)C(C(C)C)C(C#N)=C(N)O2` (centres undefined), the inhibition is 9.3%.

With `Cc1cc2c(=O)n(C)c(SCC(=O)c3cc4ccccc4o3)nc2s1`, the inhibition was 95.9% (active).

In the case of `CN1C(=O)c2ccccc2C(C(=O)NCCCN2CCCC2)C1c1c[nH]c2ccccc12` (centres undefined), the inhibition is 4.5%.

For `COc1ccc(CCNS(=O)(=O)c2ccc(F)cc2)cc1OC`, the inhibition was 76.6% (active).

On to `CCOC(=O)C1CCCN(C(=O)C2CCN(c3nnc(-n4cccc4)s3)CC2)C1` (centres undefined), for which the inhibition was 25.6%.

`CC1(C)CC(O)C(CCC(O)c2ccccc2)C(C)(C)N1` (centres undefined): the inhibition is -1.7%.

As for `CC(=O)c1cccc(S(=O)(=O)N2CCC(n3nnc4cc(F)ccc43)CC2)c1`, the inhibition was -31%.

`COC(=O)[C@H](Cc1ccccc1)NC(=O)Nc1ccc(S(N)(=O)=O)cc1`: the inhibition is 1.6%.

Turning to `Cc1[nH]c2ccccc2c1C(=O)COC(=O)C(C)C`, the inhibition is -5%.

Regarding `CC(CN1CCOCC1)c1ccccc1` (centres undefined), the inhibition was 2.7%.

For `Cc1ccc(S(=O)(=O)N2C3C=CC(C3)C2C(=O)O)cc1` (centres undefined), the inhibition was -4.8%.

Take `Cc1cc(C)cc(OCc2nnc(SCC(=O)OC3CCCCC3)o2)c1`: the inhibition was -1.3%.

`O=C(NCc1ccc(Cl)cc1)c1cc2c(nc3sccn32)s1`: the inhibition was 17.9%.

For the compound `Cn1c(CCN2CCCCCC2)nc2cc(NC(=O)Nc3ccccc3)ccc21`, the inhibition was -0.2%.

With `C=C(C)Cn1c(SCC(=O)NCc2ccco2)nc2sc3c(c2c1=O)CCC3`, the inhibition is 34.6%.

Take `CCCCN(CC)CCNC(=O)c1[nH]c(C)c(C(C)=O)c1C`: the inhibition was -14.6%.

`CC(C)Cc1cc(C(=O)Nc2cc(Br)ccc2O)no1`: the inhibition is 18.1%.

For the compound `CC1CN(C(=O)CN2C(=O)NC(C)(c3ccccc3)C2=O)CC(C)O1` (centres undefined), the inhibition was -27.2%.

Consider `COCCNC(=O)c1snc2ccc(Cl)cc12`, for which the inhibition is -11.2%.

In the case of `O=C1CC(c2cccc(F)c2)C2=C(CCCC2=O)N1` (centres undefined), the inhibition is 12.1%.

Regarding `CN(C)c1ccc(CNC23CN4CN(CN(C4)C2)C3)cc1`, the inhibition was -4.7%.

With `COC(=O)/C(=C\Nc1ccccc1)NC(=O)c1ccc(Cl)cc1Cl`, the inhibition was 33.9%.

Regarding `CCN(CC)S(=O)(=O)c1ccc(NC(=O)CN(c2cccc(F)c2)S(C)(=O)=O)cc1`, the inhibition was 97.6% (active).

Take `C=CCNc1nnc(C)c2ccccc12`: the inhibition is -15.2%.

On to `O=S(=O)(Nc1ccc(Oc2ncccn2)c(Cl)c1)c1ccc(F)cc1`, for which the inhibition is 99.7% (active).

For `O=C(NCc1ccc2c(c1)OCO2)C12CC3CC(CC(C3)C1)C2`, the inhibition was 38.2%.

As a reminder, the inhibition is the drop in the measured response relative to a control, in per cent.
